Results: PubChem BioAssay (NCI)
Where “and” joins values, the source holds several entries; their conditions need not be identical. Identical values can stand only once. The panel holds about 83,000 compounds, 20% with a hit somewhere; the sample as a whole holds those more often.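 Plates (96-well) were seeded with cells, treated with compound at one concentration, and incubated for 48 hours before percent growth was determined.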 A number with no mark means an inactive call. Calls of active or inactive are those of the source. Rule for the calls: active = growth percent below 10; inactive = the rest.

Columns and labels:
Test in all cases: NCI-60 one-dose screen, 48 h (100 = growth as untreated, 0 = no growth, -100 = all killed)
Settings in all cases: 10 µM unless noted
NCI-H23 lung = tested on: NCI-H23 lung
NCI-H226 lung = tested on: NCI-H226 lung
HOP-62 NSCLC = tested on: HOP-62 NSCLC
NCI-H460 lung = tested on: NCI-H460 lung
HOP-92 NSCLC = tested on: HOP-92 NSCLC
A549/ATCC NSCLC = tested on: A549/ATCC NSCLC
786-0 renal = tested on: 786-0 renal
COLO 205 colon = tested on: COLO 205 colon
NCI-H322M lung = tested on: NCI-H322M lung
NCI-H522 lung = tested on: NCI-H522 lung

SMILES | growth (NCI-H23 lung) | growth (NCI-H226 lung) | growth (HOP-62 NSCLC) | growth (NCI-H460 lung) | growth (HOP-92 NSCLC) | growth (A549/ATCC NSCLC) | growth (786-0 renal) | growth (COLO 205 colon) | growth (NCI-H322M lung) | growth (NCI-H522 lung)
COC(=O)C1=CO[C@@H](C)[C@@H]2CN3CCc4c([nH]c5cc(OC)ccc45)[C@@H]3C[C@H]12 | 95.9% | 94.5% | 113% | 99.7% | 78% | 95.8% | 108% | 101% |  | 
CC(=O)C(N)Cc1ccccc1 (stereo unspecified) | 98.3% |  | 85.1% |  | 86.3% | 67.9% | 96.5% | 97.8% | 106% | 
O=[N+]([O-])c1c(Cl)cc(Cl)c([N+](=O)[O-])c1Cl | 98.3% | 117% |  | 95.8% | 99.6% | 108% | 126% | 96% | 119% | 36.6%
C=CCOC(=O)C(Br)CC (stereo unspecified) | 99% | 101% | 108% | 104% |  | 107% | 106% | 103% | 108% | 99.2%
O=C(O)CNCP(=O)(O)O | 107% | 103% | 109% | 119% |  | 102% | 106% | 119% | 106% | 98.2%
N#CCCc1ccccc1 | 104% | 95.4% |  | 112% |  |  | 106% | 109% | 105% | 95.3%
OCCN=Cc1c[nH]c2ccccc12 | 91.6% | 83.5% | 85.1% | 103% |  | 95.2% | 95.7% | 112% | 102% | 95.2%
Nc1ccc(P(=O)(O)O)cc1 | 101% and 96.7% | 102% and 100% |  | 113% and 103% | 95.3% and 90.3% | 102% and 94.4% | 113% and 91.2% | 111% and 105% | 104% and 99.3% | 111% and 88.8%
CC1(C)CN=C(NN=C(/C=C/c2ccc(C(F)(F)F)cc2)/C=C/c2ccc(C(F)(F)F)cc2)NC1 | -43% (active) | -15.1% (active) | -85.5% (active) | -54% (active) |  |  | -90.2% (active) | -91.6% (active) | 31.4% | -76.6% (active)
COc1c(O)cc2c(c1OC)-c1ccc(SC)c(=O)cc1C(NC(C)=O)CC2 (stereo unspecified) | 21.4% | 23.1% | 22.2% | 3% (active) |  | 46.4% | 19.1% | -44.6% (active) | 41.1% | 
CC(=O)c1cccc(S(=O)(=O)F)c1 | 100% | 97.2% | 98.4% | 109% |  | 98.6% | 98.4% | 114% | 95.6% | 89.8%
CCOP(=O)(OCC)C(=O)N(CC)CC | 105% | 94.3% | 99.9% | 103% |  | 98.4% | 98% | 118% | 105% | 91.7%
Nc1nc(=S)nc(N)[nH]1 | 89.5% | 96.9% | 89% | 111% |  |  | 88.6% |  | 102% | 
ClCc1ccc(Cl)c(Cl)c1 | 102% | 93.7% | 111% | 103% |  | 107% | 95.4% | 116% | 98.3% | 94.2%
